Reference: PubChem BioAssay
Results filed as inconclusive are left out. The source made the active and inactive calls.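 Rule for the calls, unless noted: active = viability at or below 27.92% in each of two runs, the all-compound median minus 4 SD; inconclusive = no clear call, values can overlap the other calls; inactive = the rest.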

assay: growth suppression of PTEN-deleted HCT116, pilot screen, cell-based, HCT116 clonal line, CellTiter-Glo (AID 824); settings: 60 h, at 10 µM, hits give low values;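 note: 0% = 20 µM Hyamine control and 100% = vehicle cell control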

| SMILES | viability |
| --- | --- |
| Cc1ccc(S(=O)(=O)NCC(=O)N2CCOCC2)cc1 | 109% (inactive) |
| COc1ccc(Cl)cc1C(=O)Nc1cc(=O)n(C)c(=O)n1C | 99.1% (inactive) |
| CCc1noc2c1/C(=N\O)CC(c1ccccc1)C2 (stereo not given) | 84.8% (inactive) |
| CN(CC1CCCO1)S(=O)(=O)c1ccc(C(=O)Nc2nc(-c3ccccn3)cs2)cc1 (stereo not given) | 23.1% (active) |
| Cc1csc(NC(=O)C2CCCN(S(=O)(=O)c3cccnc3)C2)n1 (stereo not given) | 101% (inactive) |
| O=C(NCCn1ccc2ccccc21)c1ccc(S(=O)(=O)N2CCOCC2)cc1 | 96.7% (inactive) |
| COCCOC(=O)C1=C(C)NC(=O)NC1c1c(F)cccc1Cl (stereo not given) | 95.8% (inactive) |
| CN(CC(=O)NC1CCCc2ccccc21)S(=O)(=O)c1ccc2c(c1)c(=O)n(C)c(=O)n2C (stereo not given) | 94% (inactive) |
| Cc1ccc2oc(=O)c3cnn(CC(=O)NC4CCCCC4C)c3c2c1 (stereo not given) | 84.1% (inactive) |
| Cc1nc(-c2ccc(S(=O)(=O)N3CCCCCC3)cc2)cs1 | 89.7% (inactive) |
| FC(F)(F)C12CC(c3ccccc3)=NCCN1CCN2 (stereo not given) | 97.9% (inactive) |
| CCCCCN=C(C)c1c(O)c2ccccc2oc1=O | 90.7% (inactive) |
| CC1=C(C(=O)Nc2ccccc2C)C(c2ccccc2)NC(=O)N1 (stereo not given) | 97.9% (inactive) |
| C/C(=C1\SC(N2CCOCC2)=NC1=O)c1ccccc1 | 102% (inactive) |
| N#CC1=C(N)Oc2n[nH]c(-c3ccccc3)c2C1c1cccc(OC(=O)N2CCOCC2)c1 (stereo not given) | 104% (inactive) |
| Cn1c(Cn2c(=O)sc3ccccc32)nnc1SCC(=O)NC1CCCCC1 | 98% (inactive) |
| CCN1C(=O)CS/C1=N\c1nccs1 | 105% (inactive) |
| COc1ccc(CNC(=O)c2cc3c(C)nc4ccccc4c3o2)c(OC)c1 | 75.2% (inactive) |
| CCCC(=O)NCCCc1nc2ccccc2n1C | 105% (inactive) |
| CCCCn1c(CCC(=O)O)ccc1-c1cccs1 | 94.8% (inactive) |

| SMILES | viability |
| --- | --- |
| CCOc1ccc(N(CC(=O)NCCSc2ccccn2)S(C)(=O)=O)cc1 | 95.3% (inactive) |
| Cc1c(NS(=O)(=O)CC23CCC(CC2=O)C3(C)C)c(=O)n(-c2ccccc2)n1C (stereo not given) | 96.4% (inactive) |
| CCc1nnc(NC(=O)C2Cc3ccccc3C(=O)O2)s1 (stereo not given) | 104% (inactive) |
| COc1ccc(C2C(C(=O)NCCN3CCOCC3)c3ccccc3C(=O)N2C)cc1OC (stereo not given) | 100% (inactive) |
| CC1CCN(c2nnc(N3CCC(C)CC3)c3ccccc23)CC1 | 81.8% (inactive) |
| Cc1ccc(S(=O)(=O)N2CCN(C(=O)CN3CCCC3)C2)cc1 | 100% (inactive) |
| O=C(Nc1ccc(S(=O)(=O)N2CCOCC2)cc1)c1ccc(Cl)cc1 | 80.2% (inactive) |
| O=C(O)CCNc1cc2ccccc2cc1C(=O)O | 96.5% (inactive) |
| CCCn1c(C(O)c2ccc3c(c2)OCO3)nc2ccccc21 (stereo not given) | 102% (inactive) |
| CCc1ccc2c(c1)C(NC(C)=O)C(=O)N2CC (stereo not given) | 86% (inactive) |
| O=C(c1c(F)cccc1F)N1CCN(c2cccc(C(F)(F)F)c2)CC1 | 82.1% (inactive) |
| CCCn1c2ccccc2c2cc(C(=O)O)ccc21 | 93.5% (inactive) |
| O=S(=O)(NCCSc1nnc(-c2ccco2)n1-c1ccccc1)c1ccccc1 | 87.1% (inactive) |
| COc1ccc(Nc2ccc3c(c2)=NC2(CCCCC2)[N+]=3[O-])cc1 | 1.61% (active) |
| Cn1c(Cn2c(=O)sc3ccccc32)nnc1SCC(=O)NCc1ccccc1Cl | 103% (inactive) |
| O=C(Nc1cccnc1)c1ccccc1F | 103% (inactive) |
| CCOc1ccc2nc(N3CCC(C(=O)Nc4nnc(CC)s4)CC3)sc2c1 | 95.1% (inactive) |
| O=C1N(O)C2(C=CCCC2)/C(=N\O)C12CCCCC2 (stereo not given) | 100% (inactive) |
| O=C1CCCC2=C1C1(O)C(=O)c3ccccc3C1(O)O2 (stereo not given) | 88.7% (inactive) |
| CC1CCC(NC(=O)c2cc3c(=O)n(C)c4ccccc4c3n2C)CC1 (stereo not given) | 66% (inactive) |

assay: inhibitors of the yeast RAM network, pilot screen, dse1pr::URA3 reporter, 5-FOA selection (AID 869;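 active = inhibition over a set limit, the all-compound mean plus 3 SD, in both replicate runs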;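 note: 0% = DMSO wells with no growth and 100% = 10 µM 1-NA-PP1 with full growth; RAM network block rescues cells from 5-FOA so hits raise OD615 growth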); settings: S. cerevisiae dse1pr::URA3 5-FOA growth, OD615, 2 d; at 10 µM; hits give high values; strain carries analog-sensitive mutant Cbk1 kinase

| SMILES | inhibition |
| --- | --- |
| Cc1ccc(S(=O)(=O)NCC(=O)N2CCOCC2)cc1 | -0.085% (inactive) |
| COc1ccc(Cl)cc1C(=O)Nc1cc(=O)n(C)c(=O)n1C | 1.71% (inactive) |
| CCc1noc2c1/C(=N\O)CC(c1ccccc1)C2 (stereo not given) | 1.78% (inactive) |
| CN(CC1CCCO1)S(=O)(=O)c1ccc(C(=O)Nc2nc(-c3ccccn3)cs2)cc1 (stereo not given) | 2.57% (inactive) |
| Cc1csc(NC(=O)C2CCCN(S(=O)(=O)c3cccnc3)C2)n1 (stereo not given) | 1.59% (inactive) |
| O=C(NCCn1ccc2ccccc21)c1ccc(S(=O)(=O)N2CCOCC2)cc1 | 0.33% (inactive) |
| COCCOC(=O)C1=C(C)NC(=O)NC1c1c(F)cccc1Cl (stereo not given) | 0.515% (inactive) |
| CN(CC(=O)NC1CCCc2ccccc21)S(=O)(=O)c1ccc2c(c1)c(=O)n(C)c(=O)n2C (stereo not given) | 2.24% (inactive) |
| Cc1ccc2oc(=O)c3cnn(CC(=O)NC4CCCCC4C)c3c2c1 (stereo not given) | 1.73% (inactive) |
| Cc1nc(-c2ccc(S(=O)(=O)N3CCCCCC3)cc2)cs1 | 0.075% (inactive) |
| FC(F)(F)C12CC(c3ccccc3)=NCCN1CCN2 (stereo not given) | 1.35% (inactive) |
| CCCCCN=C(C)c1c(O)c2ccccc2oc1=O | -0.66% (inactive) |
| CC1=C(C(=O)Nc2ccccc2C)C(c2ccccc2)NC(=O)N1 (stereo not given) | 1.01% (inactive) |
| C/C(=C1\SC(N2CCOCC2)=NC1=O)c1ccccc1 | 0.76% (inactive) |
| N#CC1=C(N)Oc2n[nH]c(-c3ccccc3)c2C1c1cccc(OC(=O)N2CCOCC2)c1 (stereo not given) | 2.34% (inactive) |
| Cn1c(Cn2c(=O)sc3ccccc32)nnc1SCC(=O)NC1CCCCC1 | 0.415% (inactive) |
| CCN1C(=O)CS/C1=N\c1nccs1 | 1.64% (inactive) |
| COc1ccc(CNC(=O)c2cc3c(C)nc4ccccc4c3o2)c(OC)c1 | 1.66% (inactive) |
| CCCC(=O)NCCCc1nc2ccccc2n1C | -0.03% (inactive) |
| CCCCn1c(CCC(=O)O)ccc1-c1cccs1 | 0.85% (inactive) |

| SMILES | inhibition |
| --- | --- |
| CCOc1ccc(N(CC(=O)NCCSc2ccccn2)S(C)(=O)=O)cc1 | 0.35% (inactive) |
| Cc1c(NS(=O)(=O)CC23CCC(CC2=O)C3(C)C)c(=O)n(-c2ccccc2)n1C (stereo not given) | 2.22% (inactive) |
| CCc1nnc(NC(=O)C2Cc3ccccc3C(=O)O2)s1 (stereo not given) | 1.32% (inactive) |
| COc1ccc(C2C(C(=O)NCCN3CCOCC3)c3ccccc3C(=O)N2C)cc1OC (stereo not given) | 1.24% (inactive) |
| CC1CCN(c2nnc(N3CCC(C)CC3)c3ccccc23)CC1 | 1.98% (inactive) |
| Cc1ccc(S(=O)(=O)N2CCN(C(=O)CN3CCCC3)C2)cc1 | 1.62% (inactive) |
| O=C(Nc1ccc(S(=O)(=O)N2CCOCC2)cc1)c1ccc(Cl)cc1 | 2.31% (inactive) |
| O=C(O)CCNc1cc2ccccc2cc1C(=O)O | 1.59% (inactive) |
| CCCn1c(C(O)c2ccc3c(c2)OCO3)nc2ccccc21 (stereo not given) | 2.31% (inactive) |
| CCc1ccc2c(c1)C(NC(C)=O)C(=O)N2CC (stereo not given) | 0.73% (inactive) |
| O=C(c1c(F)cccc1F)N1CCN(c2cccc(C(F)(F)F)c2)CC1 | 0.955% (inactive) |
| CCCn1c2ccccc2c2cc(C(=O)O)ccc21 | 1.95% (inactive) |
| O=S(=O)(NCCSc1nnc(-c2ccco2)n1-c1ccccc1)c1ccccc1 | 1.52% (inactive) |
| COc1ccc(Nc2ccc3c(c2)=NC2(CCCCC2)[N+]=3[O-])cc1 | 4.35% (inactive) |
| Cn1c(Cn2c(=O)sc3ccccc32)nnc1SCC(=O)NCc1ccccc1Cl | 0.62% (inactive) |
| O=C(Nc1cccnc1)c1ccccc1F | 0.88% (inactive) |
| CCOc1ccc2nc(N3CCC(C(=O)Nc4nnc(CC)s4)CC3)sc2c1 | 2.67% (inactive) |
| O=C1N(O)C2(C=CCCC2)/C(=N\O)C12CCCCC2 (stereo not given) | -0.15% (inactive) |
| O=C1CCCC2=C1C1(O)C(=O)c3ccccc3C1(O)O2 (stereo not given) | 1.28% (inactive) |
| CC1CCC(NC(=O)c2cc3c(=O)n(C)c4ccccc4c3n2C)CC1 (stereo not given) | 2.25% (inactive) |
